The source made the active and inactive calls. How the source made its calls: active means hit-call score of the fitted dose curve at least 0.9, where 1 is the maximum; inactive means score below 0.9.
Test: ATG_M_06_CIS: Attagene CIS-FACTORIAL HepG2 Assay for M06 Transcription Factor (Internal Marker) (AID 2282950)
Conditions: HepG2 Attagene CIS-FACTORIAL M06 internal marker reporter; actives raise or lower the signal
Procedure: ATG_CIS is a cell-based, multiplexed-readout assay that uses HepG2, a human liver cell line, with measurements taken at 24 hours after chemical dosing in a 24-well plate.ATG_M_06_CIS is one of 52 assay component(s) measured or calculated from the ATG_CIS assay. It is designed to make measurements of mRNA induction, a form of inducible reporter, as detected with fluorescence intensity signals by Reverse transcription polymerase chain reaction (RT-PCR) and Capillary electrophoresis technology.Data from the assay component ATG_M_06_CIS was analyzed into 1 assay endpoint. This assay endpoint, ATG_M_06_CIS, was analyzed with bidirectional fitting relative to DMSO as the negative control and baseline of activity. Using a type of inducible reporter, measures of mRNA for gain or loss-of-signal activity can be used to understand the background control at the transcription factor-level as they relate to the gene . Furthermore, this assay endpoint can be referred to as a secondary readout, because this assay has produced multiple assay endpoints where this one serves a background control function. To generalize the intended target to other relatable targets, this assay endpoint is annotated to the background measurement intended target family, where the subfamily is internal marker.
Human liver HepG2 cells are transiently transfected with multiple reporter transcription units (MRTUs) in 6-well plates using FuGene 6 reagent (Roche; 3 ml FuGene/1 mg DNA). The MRTU constructs are regulated by a cis-regulating element (promoter). […] A major difference between the CIS and TRANS system is that in CIS activities of endogenous TFs are measured, whereas the TRANS assay evaluates changes in activities of exogenous, chimeric NR-Gal4 proteins. […] At the end of 24 hour incubation, total RNA was isolated using TriZol reagent (Invitrogen). The isolated RNA is then reverse-transcribed using oligo(dT) primer and Mo-MLV reverse transcriptase (Invitrogen) with DNAse I (Ambion) treatment for 30 min. The one-tenth of the produced cDNA was amplified by PCR using Taq DNA polymerase (Invitrogen) and two reporter sequence-specific primers. The PCR products were fluorescently labeled by primer extension with 6-arboxyfluorescein (6-FAM) 5'-labeled reporter sequence-specific primer (2 min at 95 C, 20 s at 68 C and 10 min at 72 C) and these products were digested with 5U of HpaI (New England Biolabs) for 2h at 37 C. The fragments were purified using Qiaquick PCR columns (Qiagen), analyzed on an ABI 3130xL genetic analyzer (Applied Biosystems) with peak positions identified by using a set of X-rhodamine (ROX)-labeled MapMarker1000 molecular weight standards (BioVentures). The raw capillary electrophoresis data was processed using Attagraph software (Attagene).

Structure (SMILES)	outcome
CC(=O)C=O	inactive
O=S(=O)(O)CCC(F)(F)C(F)(F)C(F)(F)C(F)(F)F	inactive
c1ccc(C[P+](c2ccccc2)(c2ccccc2)c2ccccc2)cc1	inactive
CCOC(=O)CCC(C)=O	inactive
FC(F)(F)C(F)(F)C(F)(F)CC1CO1 (stereo not given)	inactive
CCOC(C=C(C)CCC=C(C)C)OCC	inactive
CC(C)OC=O	inactive
CC1CCCCC1	inactive
O=C1c2ccccc2C(=O)c2c(Cl)cccc21	inactive
CCCCCCCCCCCCC[N+](C)(C)Cc1ccccc1	inactive
NCC(F)(F)C(F)(F)C(F)(F)C(F)(F)C(F)(F)C(F)(F)F	inactive
CCN(CC)c1ccc(C=O)cc1	inactive
OCC(F)(F)C(F)(F)C(F)(F)C(F)(F)C(F)(F)C(F)(F)CO	inactive
CC1=CC2C3C=CC(C3)C2C1C (stereo not given)	inactive
CSc1ccc(Cl)cc1	inactive
OCCCc1cccnc1	inactive
O=C(c1ccccc1)c1ccc(Cl)cc1	inactive
COCCOCCC[Si](C)(O[Si](C)(C)C)O[Si](C)(C)C	inactive
CCCC(=O)OCC(COC(=O)CCC)OC(=O)CCC	inactive
OCC1CCCO1 (stereo not given)	inactive

Structure (SMILES)	outcome
CC(C)C(=O)OCc1ccccc1	inactive
CCCCCC/C=C/CCCCCCCC(=O)O	inactive
CC(C)Nc1ccc(NC(C)C)c2c1C(=O)c1ccccc1C2=O	inactive
COC(=O)c1ccc(C=O)cc1	inactive
C[Si](C)O[Si](C)C	inactive
FC(F)(F)C(F)(F)C(F)(F)C(F)(F)C(F)(F)C(F)(F)CC[Si](Cl)(Cl)Cl	inactive
O=C(O)C(F)(F)C(F)(F)C(F)(F)OC(F)(C(F)(F)F)C(F)(F)F	inactive
O=C(O)C(F)(F)C(F)(F)C(F)(F)C(=O)O	inactive
CCN(CC)c1ccc(C=O)c(O)c1	inactive
CCC/C=C/CO	inactive
CC(O)C#CC(C)O (stereo not given)	inactive
O=C(O)CCC(F)(F)C(F)(F)C(F)(F)F	inactive
C=CC(=O)OCC(F)(F)C(F)(F)C(F)(F)C(F)(F)C(F)(F)C(F)(F)C(F)(F)C(F)F	inactive
FC(F)(F)C(F)(F)C(F)(F)C(F)(F)C(F)(F)C(F)(F)C(F)(F)CCI	inactive
C=C(C)C(=O)OCC(F)(F)C(F)(F)C(F)(F)C(F)F	inactive
CN(C(=O)C(F)(F)C(F)(F)C(F)(F)F)[Si](C)(C)C	inactive
OCC(F)(F)C(F)(F)C(F)(F)CO	inactive
CCCCCCCCCCCCCC[P+](CCCC)(CCCC)CCCC	inactive
CC(C)(C)c1cc(CCC(=O)OCC(COC(=O)CCc2cc(C(C)(C)C)c(O)c(C(C)(C)C)c2)(COC(=O)CCc2cc(C(C)(C)C)c(O)c(C(C)(C)C)c2)COC(=O)CCc2cc(C(C)(C)C)c(O)c(C(C)(C)C)c2)cc(C(C)(C)C)c1O	inactive
CCC(C)CO (stereo not given)	inactive

From PubChem BioAssay (EPA / NIEHS)
